Our source for the activity increase over dofetilide control, less the hit threshold values is PubChem BioAssay AID1835 (Johns Hopkins Ion Channel Center, 2009).

About 750 (31%) of roughly 2,400 compounds were called active. The list shows a part of the results. A number with no mark means an inactive call.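 How the source made its calls: active means median signal gain over dofetilide-blocked control wells reaching their mean plus 3 SD, so readout 1 at least 0; inactive means the rest.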

Voltage-gated inwardly rectifying potassium channel KCNH2 (Homo sapiens), sequence (Q12809 whole entry, looked up): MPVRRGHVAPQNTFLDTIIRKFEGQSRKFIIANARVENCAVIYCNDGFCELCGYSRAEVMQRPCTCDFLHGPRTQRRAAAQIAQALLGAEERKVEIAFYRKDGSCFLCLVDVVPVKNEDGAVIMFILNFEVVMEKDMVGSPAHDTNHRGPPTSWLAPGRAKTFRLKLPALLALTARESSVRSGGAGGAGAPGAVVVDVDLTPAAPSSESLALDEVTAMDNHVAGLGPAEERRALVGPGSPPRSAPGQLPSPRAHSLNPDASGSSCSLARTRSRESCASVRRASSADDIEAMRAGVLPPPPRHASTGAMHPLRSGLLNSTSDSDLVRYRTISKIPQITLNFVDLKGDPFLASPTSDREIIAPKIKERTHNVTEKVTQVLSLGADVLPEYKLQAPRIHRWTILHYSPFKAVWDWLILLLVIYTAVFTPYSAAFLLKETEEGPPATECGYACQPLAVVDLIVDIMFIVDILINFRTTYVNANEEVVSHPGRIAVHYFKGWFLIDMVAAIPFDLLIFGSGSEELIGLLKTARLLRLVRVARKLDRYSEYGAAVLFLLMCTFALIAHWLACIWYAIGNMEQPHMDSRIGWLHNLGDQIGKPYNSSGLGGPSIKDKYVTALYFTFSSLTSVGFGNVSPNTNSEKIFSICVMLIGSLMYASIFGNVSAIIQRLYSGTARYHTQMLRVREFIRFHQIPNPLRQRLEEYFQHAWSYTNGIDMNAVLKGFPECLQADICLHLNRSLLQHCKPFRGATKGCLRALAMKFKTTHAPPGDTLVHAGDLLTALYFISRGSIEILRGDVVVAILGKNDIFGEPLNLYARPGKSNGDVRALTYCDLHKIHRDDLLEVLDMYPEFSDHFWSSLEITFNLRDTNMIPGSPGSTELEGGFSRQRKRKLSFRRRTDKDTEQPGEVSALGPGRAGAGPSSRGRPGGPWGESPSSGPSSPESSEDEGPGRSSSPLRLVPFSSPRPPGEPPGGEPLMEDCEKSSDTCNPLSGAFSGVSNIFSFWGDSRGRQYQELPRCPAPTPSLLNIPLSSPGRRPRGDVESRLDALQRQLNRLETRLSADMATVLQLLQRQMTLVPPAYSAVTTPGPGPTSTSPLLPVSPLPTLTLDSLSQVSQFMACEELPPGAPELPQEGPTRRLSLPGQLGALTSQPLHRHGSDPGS

This test has as its target Voltage-gated inwardly rectifying potassium channel KCNH2 (Homo sapiens) (UniProt Q12809). Briefly: modulators restoring hERG flux under dofetilide – cell-based, thallium flux, duplicate retest, dofetilide IC70, confirmation (AID 1835). The settings on record: hERG cell line, FluxOR thallium flux, dofetilide-blocked; at 10 µM; active compounds read high.
On to `O=C(C1CC1)N1N=C(c2ccccc2)CC1(O)C(F)(F)C(F)(F)F` (stereo not given), for which the activity increase over dofetilide control, less the hit threshold is -11%.
The same measure for `c1ccc(-c2csc(Nc3ccc4c(c3)OCCO4)n2)cc1`: -17%.
On to `CCc1ccc(NC(=O)C(=O)NNC(=O)COc2cccc(OC)c2)cc1`, for which the activity increase over dofetilide control, less the hit threshold was 14% (active).
The same measure for `Cc1cccc(-n2cc(-c3ccccc3)[nH]c2=S)c1`: -6%; for `Cc1ccc(NS(=O)(=O)c2ccc(NC(=O)c3ccccc3C(=O)O)cc2)cc1C`: -5%.
`CN(Cc1ccsc1)C(=O)CCc1nnc(Cc2c[nH]c3ccccc23)o1`: the activity increase over dofetilide control, less the hit threshold was -8%.
The same measure for `CN(C)c1ccc(NC(=O)CCCc2ccccc2)cc1`: -19%; for `CCCCCC(=O)NNC(=S)NC(=O)c1ccc([N+](=O)[O-])cc1`: -24%; for `CC(C)(C)c1ccc(Cn2nc(CC(=O)O)c3ccccc3c2=O)cc1`: -9%.
The same measure for `CC1CC(C)CN(CCCNC(=O)Cc2c(C(=O)O)[nH]c3ccccc23)C1` (stereo not given): -14%; for `CCN1C(=O)C2(/C(=C(\O)c3ccc4c(c3)OCCO4)C(=O)C(=O)N2CCCOC)c2ccccc21` (stereo not given): -11%; for `O=C(Nc1cc(Cl)ccc1O)C1CC(c2ccccc2Cl)=NO1` (stereo not given): -1%.
The same measure for `O=C(CCCOc1ccc(Cl)cc1Cl)Nc1ccccc1C(=O)O`: 3% (active); for `CC(C)(C)c1ccc(C(=O)NC(=S)Nc2nc3c(s2)CCCC3)cc1`: 13% (active); for `CC(=O)N(C1=C(N)C(=O)c2ccccc2C1=O)C(C)C`: -12%.
On to `CCOc1ccc(NC(=O)CSc2nc3nc(C)cc(C)n3n2)cc1`, for which the activity increase over dofetilide control, less the hit threshold was -8%.
Take `CCCOc1ccc(C(=O)NNC(=S)NC(=O)c2cccs2)cc1`: the activity increase over dofetilide control, less the hit threshold was -44%.
The same measure for `CCOC(=O)Cc1csc(NC(=S)NC(=O)C(C)(C)C)n1`: 2% (active); for `Cc1ccc(NC(=O)c2ccc(CNS(=O)(=O)c3cccc(C(F)(F)F)c3)cc2)cc1`: -1%.
The same measure for `COc1ccc(C(=O)NC(=S)N(C)C2CCCCC2)cc1Br`: -5%.
The value for `CC1CCCCC1NC(=S)NC(=O)c1cccs1` (stereo not given) was 44% (active); that for `Cc1cc(NC(=O)CSc2ccc3nnc(-c4cccs4)n3n2)no1` was -17%.
On to `O=C(NC(=S)Nc1ccccc1)c1cccs1`, for which the activity increase over dofetilide control, less the hit threshold is 12% (active).
The value for `CCSC(=S)c1c(C)[nH]n(-c2ccccc2)c1=O` was -19%.
The same measure for `COc1cc2c(cc1OC)C(c1ccc([N+](=O)[O-])cc1)N(C(C)=O)CC2` (stereo not given): -36%; for `CSc1ccccc1NC(=S)NCc1ccc(Cl)cc1`: -15%; for `Cc1ccc(-n2c(C)cc(C(=O)CN3CCOCC3)c2C)cc1`: -6%.
The value for `CCc1ccc2[nH]c(=O)c(-c3ccccc3)c(O)c2c1` was -20%.
Take `CCCOC(=O)CN1C(=O)c2ccc(C(=O)OCCC)cc2C1=O`: the activity increase over dofetilide control, less the hit threshold was -8%.
The value for `CC(NC(=O)c1ccncc1)C(C)(C)C` (stereo not given) was -4%.
The value for `CCCCNC(=S)N/N=C/C1=CCC2CC1C2(C)C` (stereo not given) was -22%.
The value for `Cc1ccc(/C=C(\NC(=O)c2ccccc2)C(=O)N2CCCCC2)cc1` was -26%.
For `C=C(C)CNC(=S)NN=C1c2ccccc2-c2ccccc21`, the activity increase over dofetilide control, less the hit threshold was 15% (active).
The value for `O=C(Nc1ccccc1C(=O)O)c1cccc(NC(=O)c2ccccc2Br)c1` was -5%.
In the case of `CC(=O)C1=C(O)C(=O)N(c2cccnc2)C1c1ccc(Cl)cc1` (stereo not given), the activity increase over dofetilide control, less the hit threshold was -30%.
The value for `S=c1nc[nH]c2c1sc1nc(N3CCOCC3)c3c(c12)CCCC3` was 58% (active); that for `COc1ccc(S(=O)(=O)Nc2cccnc2)cc1` was -11%; that for `CCOC(=O)c1cccc(C(=O)Nc2nc3ccc(OC)cc3s2)n1` was -14%.
The same measure for `COCCNC(=O)C1CC(=O)N(c2ccc(OC)cc2)C1c1ccc(OC)cc1` (stereo not given): -24%; for `CN(Cc1ccccc1)C(=S)NC(=O)c1cccs1`: 10% (active).
The value for `CCOc1ccc(C(=O)NC(=S)N(Cc2ccccc2)Cc2ccccc2)cc1` was 73% (active); that for `O=C(CCl)NCCN1C(=O)S/C(=C\c2cccnc2)C1=O` was -5%; that for `COc1ccc(N2C(=O)/C(=C/c3cccs3)NC2=S)cc1` was -21%.
`CCOC(=O)Cc1nc2ccccc2o1`: the activity increase over dofetilide control, less the hit threshold was 5% (active).
The value for `O=C(COC(=O)/C=C/c1ccc2c(c1)OCO2)NC1CC1` was -20%; that for `Cc1ccc2nc(-c3ccccn3)cc(C(=O)NC3CCN(C)CC3)c2c1` was -19%.
The same measure for `O=C1CCN(S(=O)(=O)c2ccc(Cl)cc2)CCN1`: -25%.
The same measure for `O=c1cc(O)c2ccccc2n1Cc1ccccc1Cl`: -8%.
`Cc1cc(C)c(NC(=O)C2CC3CCC2C3)c(C)c1` (stereo not given): the activity increase over dofetilide control, less the hit threshold is -5%.
The same measure for `CCC(C)Sc1nc2c([nH]c3ccccc32)c(=O)n1C` (stereo not given): -5%; for `O=C1c2ccccc2C(=O)N1CCc1nc(-c2ccccn2)no1`: -12%.
As for `O=C(NCCc1ccc(F)cc1)c1coc(=O)c(Br)c1`, the activity increase over dofetilide control, less the hit threshold was -17%.
The same measure for `CCC(=O)NC(=S)NNC(=O)c1ccccc1[N+](=O)[O-]`: -3%; for `CCOC(=O)/C=C/c1ccc2c(c1)S(=O)(=O)N(c1cccc(OC)c1)[C@H]2CC(=O)OCC`: -20%; for `Cc1ccc(/C=C/C(=O)c2ccccc(=O)c2O)c(C)c1`: 22% (active).
The same measure for `CCC1(C)Cc2c(sc3nc(SC)[nH]c(=S)c23)CO1` (stereo not given): 87% (active); for `O=c1cc(O)c2sc(Nc3ccc(F)c(Cl)c3)nc2[nH]1`: -15%.
The same measure for `Cc1cc(C)c(Cn2c3ccccc3c3cnn(CC(=O)NCc4ccccn4)c(=O)c32)c(C)c1`: -4%; for `Cc1nnc(SCc2cc(=O)oc3cc(O)ccc23)n1Cc1ccccc1`: 12% (active).
Take `CC(=O)Oc1c(-c2ccc(Br)o2)oc2ccccc2c1=O`: the activity increase over dofetilide control, less the hit threshold is 66% (active).
In the case of `S=c1nn[nH]n1C12CC3CC(CC(C3)C1)C2`, the activity increase over dofetilide control, less the hit threshold is 27% (active).
The same measure for `O=c1c2[nH]c3ccccc3c2nc2n1CCCS2`: 3% (active).
Consider `CCOc1ccccc1NC(=O)C(=O)CC(=O)c1cccc(OC)c1`, for which the activity increase over dofetilide control, less the hit threshold was 7% (active).
The same measure for `O=[N+]([O-])c1cccc(/C=N/N=C\c2ccccc2)c1`: -20%; for `CC1Cc2ccccc2N1C(=S)NC(=O)c1cccc(Br)c1` (stereo not given): 77% (active).
The value for `COC(=O)c1sc(NC(=S)NC(=O)c2ccc(C)cc2)nc1C` was -3%; that for `CN(C)c1oc(-c2ccccc2)nc1C#N` was -17%.
The value for `CCOC(=O)c1c(NS(=O)(=O)c2ccc(Br)cc2)sc2c1CCC2` was 68% (active); that for `O=C(Nc1nc(-c2ccccc2)c(-c2ccccc2)o1)c1ccc(F)cc1` was 17% (active).
Consider `O=C(CC1CCCC1)Nc1ccc2c(c1)CCC2`, for which the activity increase over dofetilide control, less the hit threshold is -5%.
